Experimental data reported in PubChem BioAssay (NCI).
The panel holds about 83,000 compounds, 20% with a hit somewhere; the sample as a whole holds those more often.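 48-hour exposure, single concentration, 96-well plates; percent growth endpoint where 0 means no net growth. Active: below 10.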 Activity calls are given as the source filed them.

What was measured:
Assay in all cases: NCI-60 one-dose screen, 48 h (100 = growth as untreated, 0 = no growth, -100 = all killed)
[1] = tested on: NCI-H23 lung
[2] = tested on: NCI-H226 lung
[3] = tested on: NCI-H322M lung; settings: 10 µM unless noted
[4] = tested on: HOP-62 NSCLC
[5] = tested on: NCI-H460 lung
[6] = tested on: HOP-92 NSCLC
[7] = tested on: NCI-H522 lung
[8] = tested on: A549/ATCC NSCLC
[9] = tested on: 786-0 renal
[10] = tested on: COLO 205 colon
[11] = tested on: DU-145 prostate
[12] = tested on: K-562 leukemia
[13] = tested on: MALME-3M melanoma
[14] = tested on: MDA-MB-231 breast
[15] = tested on: RXF 393 renal
[16] = tested on: SF-268 CNS
[17] = tested on: SF-295 CNS
[18] = tested on: SF-539 CNS
[19] = tested on: UACC-257 melanoma
[20] = tested on: M14 melanoma

Measured: growth

CC[C@@H]1NC(=O)[C@H]([C@H](O)[C@H](C)C/C=C/c2ccc(CN3C(=O)C(C)=C(C)C3=O)cc2)N(C)C(=O)[C@H](C(C)C)N(C)C(=O)[C@H](CC(C)C)N(C)C(=O)[C@H](CC(C)C)N(C)C(=O)[C@@H](C)NC(=O)[C@H](C)NC(=O)[C@H](CC(C)C)N(C)C(=O)[C@H](C(C)C)NC(=O)[C@H](CC(C)C)N(C)C(=O)CN(C)C1=O
inactive: [1]; 10 µM unless noted 82.6% | [2]; 10 µM unless noted 65% | [3] 65.7% | [4]; 10 µM unless noted 70.7% | [5]; 10 µM unless noted 80.7% | [6]; 10 µM unless noted 68.8% | [7]; 10 µM unless noted 61.9% | [8]; 10 µM unless noted 58.1% | [9]; 10 µM unless noted 97.6% | [10]; 10 µM unless noted 72.8% | [11]; 10 µM unless noted 73.9% | [12]; 10 µM unless noted 70% | [13]; 10 µM unless noted 88.2% | [14]; 10 µM unless noted 71.5% | [15]; 10 µM unless noted 80% | [16]; 10 µM unless noted 71% | [17]; 10 µM unless noted 69.4% | [18]; 10 µM unless noted 86.9% | [19]; 10 µM unless noted 69.4% | [20]; 10 µM unless noted 60%

O=C1/C(=C/c2cn(-c3ccccc3)nc2-c2ccccc2)SC(=S)N1c1ccccc1
inactive: [1]; 10 µM unless noted 95% | [2]; 10 µM unless noted 96.2% | [3] 99.2% | [4]; 10 µM unless noted 100% | [5]; 10 µM unless noted 107% | [6]; 10 µM unless noted 33.6% | [7]; 10 µM unless noted 91.3% | [8]; 10 µM unless noted 105% | [9]; 10 µM unless noted 105% | [10]; 10 µM unless noted 117% | [11]; 10 µM unless noted 102% | [12]; 10 µM unless noted 104% | [13]; 10 µM unless noted 94.5% | [14]; 10 µM unless noted 89.1% | [15]; 10 µM unless noted 107% | [16]; 10 µM unless noted 99.1% | [17]; 10 µM unless noted 97.5% | [18]; 10 µM unless noted 94.5% | [19]; 10 µM unless noted 107% | [20]; 10 µM unless noted 97.2%

COc1ccc(C(=O)/C=C/c2ccc(OCc3cccc(C(F)(F)F)c3)c(OC)c2)cc1OC
active: [2]; 100 µM -12.8% | [4]; 100 µM 5.03% | [5]; 100 µM 6.09% | [6]; 100 µM -17.4% | [7]; 100 µM -18.5% | [9]; 100 µM -3.87% | [14]; 100 µM -12.9% | [15]; 100 µM -13%
inactive: [1]; 10 µM 69.9% | [1]; 100 µM 11.1% | [2]; 10 µM 81.4% | [3] 11.7% [100 µM] | [4]; 10 µM 111% | [5]; 10 µM 78.9% | [6]; 10 µM 79.4% | [7]; 10 µM 53.8% | [8]; 10 µM 73.1% | [8]; 100 µM 14.9% | [9]; 10 µM 122% | [10]; 10 µM 103% | [10]; 100 µM 23.2% | [11]; 10 µM 72.7% | [11]; 100 µM 19.4% | [12]; 10 µM 39.1% | [12]; 100 µM 12.2% | [13]; 10 µM 97.7% | [13]; 100 µM 23.5% | [14]; 10 µM 79.9% | [15]; 10 µM 97.7% | [16]; 10 µM 86.4% | [16]; 100 µM 14.6% | [17]; 10 µM 98.2% | [17]; 100 µM 21.7% | [18]; 10 µM 103% | [18]; 100 µM 12% | [19]; 10 µM 93.9% | [19]; 100 µM 28.7% | [20]; 10 µM 85.3% | [20]; 100 µM 35.4%

Nc1n[nH]c2cccc(C#Cc3cccc(C(=O)Nc4ccc(CN5CCOCC5)c(C(F)(F)F)c4)c3)c12
inactive: [1]; 10 µM unless noted 33.6% | [2]; 10 µM unless noted 36.5% | [3] 72.2% | [4]; 10 µM unless noted 52.1% | [5]; 10 µM unless noted 44.5% | [6]; 10 µM unless noted 35.5% | [7]; 10 µM unless noted 41.9% | [8]; 10 µM unless noted 43.4% | [10]; 10 µM unless noted 13.1% | [11]; 10 µM unless noted 69.5% | [14]; 10 µM unless noted 28.8% | [16]; 10 µM unless noted 55% | [19]; 10 µM unless noted 40.1%
active: [9]; 10 µM unless noted 8.57% | [12]; 10 µM unless noted 4.19% | [13]; 10 µM unless noted -3.92% | [15]; 10 µM unless noted -4.45% | [17]; 10 µM unless noted 2.26% | [18]; 10 µM unless noted -54.5% | [20]; 10 µM unless noted 5.11%

O=C(CN1C(=O)S/C(=C\C(Cl)=C\c2ccccc2)C1=O)NCCCn1ccnc1
active: [7]; 10 µM unless noted -3.5% | [9]; 10 µM unless noted 9.43% | [10]; 10 µM unless noted 4.93% | [12]; 10 µM unless noted 5.22% | [15]; 10 µM unless noted -25.9%
inactive: [1]; 10 µM unless noted 24% | [2]; 10 µM unless noted 41.9% | [3] 90.8% | [4]; 10 µM unless noted 84.9% | [5]; 10 µM unless noted 68.5% | [6]; 10 µM unless noted 52.5% | [8]; 10 µM unless noted 85.2% | [11]; 10 µM unless noted 31.5% | [13]; 10 µM unless noted 25.4% | [14]; 10 µM unless noted 21.5% | [16]; 10 µM unless noted 86.7% | [17]; 10 µM unless noted 79.8% | [18]; 10 µM unless noted 15.2% | [19]; 10 µM unless noted 75.1% | [20]; 10 µM unless noted 21.3%

CN1CCN(c2ccc(Nc3ncc(C(N)=O)c(NCCCNC(=O)C4CCC4)n3)cc2)CC1
inactive: [1]; 10 µM unless noted 70.4% | [2]; 10 µM unless noted 62.1% | [3] 75.8% | [4]; 10 µM unless noted 34% | [5]; 10 µM unless noted 78.9% | [6]; 10 µM unless noted 113% | [7]; 10 µM unless noted 77.3% | [8]; 10 µM unless noted 78.2% | [9]; 10 µM unless noted 90.2% | [11]; 10 µM unless noted 67.6% | [12]; 10 µM unless noted 41.7% | [13]; 10 µM unless noted 76.6% | [14]; 10 µM unless noted 11.6% | [15]; 10 µM unless noted 20.4% | [16]; 10 µM unless noted 80.6% | [17]; 10 µM unless noted 81.3% | [18]; 10 µM unless noted 11.1% | [19]; 10 µM unless noted 119% | [20]; 10 µM unless noted 80%
active: [10]; 10 µM unless noted -5.21%
